PubChem BioAssay AID602373 (National Center for Advancing Translational Sciences (NCATS), 2012)
Where “and” joins values, the source holds several entries; their conditions need not be identical. Equal values may be shown once. Records with an inconclusive call do not appear. Unmarked numbers belong to inactive results. Calls of active or inactive are those of the source. The call rests on the fitted dose curve; in most records, active means well fitted inhibition curve with a large enough effect; inconclusive means small, poorly fitted or top-dose-only effect; inactive means no such curve, though single readings can be large or run the other way.

experiment: qHTS Assay for Inhibitors of Bacillus subtilis Sfp phosphopantetheinyl transferase (PPTase): Hepg2 Assay; details: HepG2 cytotoxicity counter-screen; series mostly up to 46.1 µM; activity change, negative = inhibition: at the top concentration
Description: The covalent attachment of a phosphopantetheinyl (4'-PP) arm to a variety of synthases and other proteins is a key posttranslational protein modification. The 4'-PP is installed on the proteins post-translationally from coenzyme A (CoA) on a conserved serine residue by action of phosphopantetheinyl transferase (PPTase) enzymes. Phosphopantetheinylation is essential for synthase activity, and removal of the PPTase gene precludes natural product synthesis in microorganisms, or in the case of fatty acid biosynthesis, renders the organism unviable. PPTase enzymes belong to a distinct structural superfamily. Within bacteria, these enzymes are grouped into two classes based upon primary structure, the AcpS-Type and Sfp-Type PPTases.
Sfp-type PPTases, corresponding to an activator of surfactin production in Bacillus subtilis, are responsible for modifying type I polyketide and nonribosomal peptide synthases of prokaryotes. Sfp-type PPTases are responsible for the activation of a variety of pathogen-associated virulence factors. Among these compounds are toxins such as mycolactone from Mycobacterium ulcerans, siderophores such as vibriobactin from Vibrio cholerae or mycobactin from Mycobacterium tuberculosis, as well as the mycolic acids which form the waxy cell wall of Mycobacteria. The biosyntheses of these natural products are considered attractive targets for drug design.
In search of small molecule Sfp-PPTase inhibitors, a fluorescence quenching assay was developed for detection of Bacillus subtilis Sfp-PPTase enzymatic activity in a miniaturized high-throughput format. The consensus ybbr acceptor peptide […] was N-terminally labeled with Black Hole Quencher-2 (BHQ-2) and used in combination with rhodamine-labeled coenzyme A as a co-substrate.
Phosphopantetheinyl transfer is a process essential to cellular viability and maintenance in all forms of life. Cell-permeable and stable compounds acting as PPTase inhibitors are anticipated to be growth inhibitory agents. This assay sought to assess the toxicity of test compounds in the HepG2 hepatocarcinoma cells; a human cell line whose use additionally determines the toxicity of test article metabolites.
NIH Chemical Genomics Center [NCGC]
NIH Molecular Libraries Probe Centers Network [MLPCN]
Assay Submitter (PI): Michale Burkart, University of California, San Diego
Test compounds' toxicity was assessed by measuring cellular ATP content using a luciferase-coupled ATP quantitation assay (CellTiter-Glo; Promega, Madison, WI). In this assay, luminescent signal is proportional to amount of ATP, and thus to the number of metabolically competent cells. Briefly, Hepg2 cell suspension (5 uL, 4 x 10^5 cells/mL) was dispensed into 1,536-well tissue-culture treated white/solid bottom assay plates (Greiner Bio-One North America, Monroe, NC) using a Flying Reagent Dispenser (Aurora Discovery, Carlsbad, CA). Cells were incubated at 37 deg C for 6 hr to allow for cell attachment, followed by addition of compounds via pin tool (Kalypsys, San Diego, CA). After compound addition, plates were incubated for 48 hr at 37 deg C. At the end of the incubation period, CellTiter-Glo reagent (5 uL) was added, plates were incubated at room temperature in the dark for 30 min, and the luminescence intensity of each well was determined using a ViewLux plate reader (PerkinElmer, Shelton, CT). The positive control was 92 uM and 41 uM of tetra-N-Octylammonium bromide, and the negative control was DMSO.

SMILES	activity change, negative = inhibition	Potency
Cc1cc(C)nc(NC(=S)N2CCN(Cc3cccc4ccccc34)CC2)c1	2.15%	–
Cc1cc(C)nc(NC(=S)N2CCN(c3ncnc4sccc34)CC2)c1	–	15.8 µM (active)
Cc1cc(C)nc(NC(=S)N2CCN(c3nccc4ccccc34)CC2)c1	-1.21%	–
Cc1ccnc(NC(=S)N2CCN(c3cc(C(F)(F)F)cc(C(F)(F)F)c3)CC2)c1	–	7.91 µM (active)
Cc1cc(C)nc(NC(=S)N2CCN(c3ccc4nncn4c3)CC2)c1	1.53%	–
Cc1cc(C)nc(NC(=S)N2CCN(c3ccc(C(F)(F)F)cc3[N+](=O)[O-])CC2)c1	-9.46%	–
CCN1CCN(C(=S)c2ccc(O)cc2)CC1	6.5%	–
CC(=O)N1CCN(C(=S)Nc2cc(C)ccn2)CC1	4.75%	–
Cc1cc(C)nc(NC(=S)N2CCN(c3ccc4occc4c3)CC2)c1	-5.28%	–
Cc1cc(C)nc(NC(=S)N2CCN(c3ccc(Cl)cc3F)CC2)c1	1.76%	–
COc1ccnc(NC(=S)N2CCN(c3ncc(C(F)(F)F)cc3Cl)CC2)c1	1.74%	–
COc1cccc(NC(=S)N2CCN(c3ccc(Cl)c(Cl)c3)CC2)n1	4.44%	–
Cc1ccnc(NC(=S)N2CCN(c3ccc(Cl)c(Cl)c3)CC2)c1	–	28.1 µM (active)
Cc1cc(C)nc(NC(=S)N2CCN(c3cccc(S(C)(=O)=O)c3)CC2)c1	-7.99%	–
Cc1cc(C)nc(NC(=S)N2CCN(c3ccc4c(c3)OCO4)CC2)c1	6.85%	–
Cc1cc(C)nc(NC(=S)N2CCN(c3ccc(C(=O)O)cc3)CC2)c1	-3.29%	–
FC(F)(F)c1cccc(N2CCN(C(=S)Nc3cc4ccccc4cn3)CC2)c1	-4.29%	–
Cc1cc(C)nc(NC(=S)N2CCN(c3ccc(Cl)nn3)CC2)c1	-6.42%	–
CC(Cc1ccccc1)C(=O)Nc1ccc(Cl)cc1C(=O)O (stereo not given)	-0.724%	–
FC(F)(F)c1cc(N2CCN(C(=S)Nc3cc(Cl)ccn3)CC2)cc(C(F)(F)F)c1	–	15.8 µM (active)

SMILES	activity change, negative = inhibition	Potency
Cc1cc(C)nc(NC(=S)N2CCN(c3ccc(Cl)c(Cl)c3Cl)CC2)c1	6.12%	–
COc1cc(NC(=S)N2CCN(c3cccc(C(F)(F)F)c3)CC2)nc2ccccc12	-1.11%	–
Cc1cc(C)nc(NC(=S)N2CCN(c3cc(C(F)(F)F)nc4ccc(C(F)(F)F)cc34)CC2)c1	-2.74%	–
Cc1cc(C)nc(NC(=S)N2CCN(c3ccc4nonc4c3)CC2)c1	4.13%	–
COc1ccnc(NC(=S)N2CCN(c3cccc(Cl)c3Cl)CC2)c1	-11.5%	–
COc1cccc(NC(=S)N2CCN(c3cccc(Cl)c3Cl)CC2)n1	-0.194%	–
Cc1cc(C)nc(NC(=S)N2CCN(c3nc4ccccc4s3)CC2)c1	1.77%	–
Cc1ccnc(NC(=S)NC2CCN(c3cccc(C(F)(F)F)c3)CC2)c1	-11.6%	–
COc1ccnc(NC(=S)N2CCN(c3ccc(Cl)cc3Cl)CC2)c1	-6.72%	–
Cc1ccnc(NC(=S)N2CCN(c3cccc(C(F)(F)F)c3)CC2)c1	–	28.1 µM (active) and 9.96 µM (active) and 25 µM (active)
Cc1ccnc(NC(=S)N2CCN(c3ccc(N)cc3)CC2)c1	-12%	–
Cc1cc(C)nc(NC(=C(C#N)C#N)N2CCN(c3cccc(C(F)(F)F)c3)CC2)c1	–	inactive
FC(F)(F)c1cccc(N2CCN(C(=S)Nc3ncnc4ccccc34)CC2)c1	-5.29%	–
Cc1cc(C)nc(NC(=S)N2CCN(c3ccc(Cl)cc3C(F)(F)F)CC2)c1	-3.78%	–
Cc1cc(C)nc(NC(=S)N2CCN(c3ccc4cn(C)nc4c3)CC2)c1	11.5%	–
Cc1ccnc(N(C)C(=S)N2CCN(c3cccc(C(F)(F)F)c3)CC2)c1	-10.8%	–
Cc1cc(C)nc(NC(=S)N2CCN(c3nccs3)CC2)c1	6.89%	–
Cc1cc(C)nc(NC(=S)N2CCN(c3ccccn3)CC2)c1	–	inactive
Cc1ccc(N2CCN(C(=S)Nc3cc(C)ccn3)CC2)cc1	-4.42%	–
Cc1ccnc(NC(=S)N2CCN(c3cccc(C(F)(F)F)c3)C[C@@H]2C)c1	-7.74%	–
